According to PubChem BioAssay (EPA / NIEHS):
Calls of active or inactive are those of the source. The calls were made as follows: active = hit-call score of the fitted dose curve at least 0.9, where 1 is the maximum; inactive = score below 0.9.

Assay: APR_HepG2_MitoticArrest_72hr: Apredica 72-hour HepG2 Assay for Mitotic Arrest (AID 2282918)
Settings: high-content imaging, actives raise or lower the signal
Procedure: APR_HepG2_72hr is a cell-based, multiplexed-readout assay that uses HepG2, a human liver cell line, with measurements taken at 72 hours after chemical dosing in a 384-well plate.APR_HepG2_MitoticArrest_72hr is one of 10 assay component(s) measured or calculated from the APR_HepG2_72hr assay. It is designed to make measurements of cell phenotype, a form of morphology reporter, as detected with fluorescence intensity signals by HCS Fluorescent Imaging technology.Data from the assay component APR_HepG2_MitoticArrest_72hr was analyzed into 1 assay endpoint. This assay endpoint, APR_HepG2_MitoticArrest_72hr, was analyzed with bidirectional fitting relative to DMSO as the negative control and baseline of activity. Using a type of morphology reporter, measures of protein for gain or loss-of-signal activity can be used to understand the signaling at the pathway-level as they relate to the gene . Furthermore, this assay endpoint can be referred to as a primary readout, because this assay has produced multiple assay endpoints where this one serves a signaling function. To generalize the intended target to other relatable targets, this assay endpoint is annotated to the cell cycle intended target family, where the subfamily is arrest.
Cells were treated with dimethyl sulfoxide (DMSO) as a solvent control at a final concentration of 0.5% v/v or with compounds in DMSO with a resulting final DMSO concentration of 0.5% v/v. Compound treatment was done at concentrations of 0.39, 0.78, 1.56, 3.12, 6.24, 12.5, 25, 50, 100, and 200 uM in duplicate on each plate. Cells were treated with compounds for 1, 24, or 72 hr. Carbonyl […] m-chloro-phenylhydrazone (CCCP) and taxol were used as positive controls for mitochondrial function and cytoskeletal stability, respectively; DMSO served as the negative control for this experiment. Cells were fixed by the direct addition of 50 uL formaldehyde in Hank's Balanced Salt Solution (HBSS) to a final concentration of 3.7%. After incubation in the fixation medium for 30 min at room temperature (293-298 K), cells were rinsed twice with HBSS and treated with cell permeabilization buffer (16 uL of 0.5% Triton X-100) for 10 min at room temperature (293-298 K) before labeling. For mitochondrial membrane potential and mitochondrial measurements, pre-fixed cells were incubated with 50 uL of MitoTracker Red CMXRos (Invitrogen) at a concentration of 250 nM for 30 min before fixation. In the remaining cases, post-fixed cells were labeled by incubation with a multiplexed mixture of primary antibodies in HBSS for 60 min at room temperature (293-298 K) to detect immunoreactivity of c-Jun (1:500), phospho-histone H3 (1:100), phospho-histone H2A.x (1:200), p53 (1:400), alpha-tubulin (1:200) and Hoechst 33342 (2 ug/mL). Cells were labeled for multiplexed imaging on two separate plates: a) Hoechst 33342, MitoTracker Red, phospho-histone H3, and alpha-tubulin, and b) Hoechst 33342, phospho-histone H2A.x, and c-Jun. A final rinse with HBSS (50 uL) was performed before analysis. The primary and secondary antibodies for the proteins were phospho-histone H3 (rabbit anti-phospho-histone H3 and FITC-donkey anti-rabbit IgG), phospho-histone H2A.x (mouse anti-phospho-histone H2A.x and FITC-donkey anti-mouse IgG), c-Jun (rabbit anti-phospho-c-Jun and Cy3-donkey anti-rabbit IgG), p53 (sheep anti-p53 and Cy5-donkey anti-sheep IgG), alpha-tubulin (mouse anti-alpha-tubulin and Cy5-donkey anti-mouse IgG). These antibodies are available as the CellCiphr HepG2 assay kit (Millipore).Digital images of each well were captured using a Cellomics ArrayScan VTI (Thermo Scientific Cellomics) (0.8 NA objective, 0.63x optical coupler, and XF-93 filter set) at 20x magnification. The images were acquired using the autofocus feature of the ArrayScan instrument, which entails the following steps. First, the camera focuses on channel 1 (Hoechst 33342), where nuclei are identified. Second, a Z offset of 1 um is used for capturing mitochondria (MitoTracker Red). […]

SMILES	outcome	AC50
CN(C)C(=O)Nc1ccc(Cl)cc1	inactive	
Nc1ccc(Cc2ccc(N)cc2)cc1	inactive	
C1=Cc2cccc3cccc1c23	inactive	
[Cl-].[Cl-].[Hg+2]		17.6 µM (active)
Clc1ccc(Cl)c(Cl)c1	inactive	
CN(C)c1ccccc1	inactive	
Cc1cc(N=Nc2ccccc2C)ccc1N	inactive	
CC(C)N(Cc1ccccc1)C(=O)C(C)(C)C	inactive	
Cc1ccc(N)c(N)c1	inactive	
CCCCCCCCCCCCCN1CC(C)OC(C)C1 (stereo not given)	inactive	
CC(C)(C)C(O)(CCc1ccc(Cl)cc1)Cn1cncn1 (stereo not given)		99.6 µM (active)
CC(C)(OOC(C)(C)c1ccccc1)c1ccccc1		41.9 µM (active)
Nc1ccc(Cl)cc1N		2.4 µM (active)
CCC12COCN1COC2		83.2 µM (active)
Cc1ccc([N+](=O)[O-])cc1	inactive	
Brc1ccc(Oc2ccccc2)cc1		100 µM (active)
CC(C)(C)OOC(=O)c1ccccc1		23.1 µM (active)
CNC(=O)Oc1cccc2c1OC(C)(C)C2	inactive	
N#CC(Br)(Br)C(N)=O	inactive	
Cc1ccc(N)cc1	inactive	

SMILES	outcome	AC50
CN(C)[C@@H]1C(=O)C(C(N)=O)=C(O)[C@@]2(O)C(=O)C3=C(O)c4c(O)cccc4[C@@](C)(O)[C@H]3C[C@@H]12	inactive	
CCOc1cccc(C2(N3CCN(c4ccccc4)CC3)CCC(C)CC2)c1 (stereo not given)	inactive	
CCCCCCCCn1sccc1=O		3.77 µM (active)
c1ccc2c(c1)-c1cccc3cccc-2c13		87.1 µM (active)
CCCCCOC(=O)c1ccccc1C(=O)OCCCCC	inactive	
CO[C@@H]1[C@H](OC(=O)NC(=O)CCl)CC[C@]2(CO2)[C@H]1[C@@]1(C)O[C@@H]1CC=C(C)C	inactive	
CCC(C)c1ccc(O)cc1 (stereo not given)	inactive	
CC(O)CCO (stereo not given)	inactive	
C=CCc1ccc2c(c1)OCO2	inactive	
Clc1ccc(C(c2ccc(Cl)cc2)C(Cl)Cl)cc1		68.3 µM (active)
CC(C)(O)c1cnn2c(-c3ccc(F)c(-c4c(F)cccc4C#N)c3)cnc2n1		25.9 µM (active)
c1ccc(N=Nc2ccccc2)cc1	inactive	
Clc1ccc(C(c2ccc(Cl)cc2)C(Cl)(Cl)Cl)cc1		42.6 µM (active)
O=C(N[C@H](c1ccccc1)[C@@H]1CN2CCC1CC2)c1c(Cl)ccc(C(F)(F)F)c1Cl		24 µM (active)
ClC1=C(Cl)C2(Cl)C3C(Cl)C=CC3C1(Cl)C2(Cl)Cl (stereo not given)		51.3 µM (active)
COC(=O)Nc1nc2ccccc2[nH]1	inactive	
Oc1ccc2ccc3cccc4ccc1c2c34		63.9 µM (active)
CC(C)COC(=O)c1ccccc1C(=O)OCC(C)C		67 µM (active)
CS(=O)(=O)NC(=O)c1cc(Oc2ccc(C(F)(F)F)cc2Cl)ccc1[N+](=O)[O-]	inactive	
CCN(CC)CCO	inactive	
